In the supplement of paper PMC8371130:
Structures can show the parent of a compound that is named as a salt.

Test system: HL-1
Assay: relative cell viability (CellTiter-Glo) vs DMSO control (% of DMSO control); higher = more viable cells
In short: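 Cell viability was determined from CellTiter-Glo luminescence, expressed relative to vehicle-treated control cells. The cells were HL-1 mouse atrial cardiomyocytes, plated at 1000 cells per well in 384-well plates with compounds at 40, 200, 1000 or 5000 nM in 0.01% DMSO. One day after plating, they underwent 48 h of hypoxia (1% O2) in a hypoxic workstation followed by 24 h of reoxygenation in a normal incubator, or were kept in normoxia for an equal time.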

[1] = oxygen condition: hypoxia 48 h (1% O2) + reoxygenation 24 h, 40 nM
[2] = oxygen condition: hypoxia 48 h (1% O2) + reoxygenation 24 h, 200 nM
[3] = oxygen condition: hypoxia 48 h (1% O2) + reoxygenation 24 h, 1000 nM
[4] = oxygen condition: hypoxia 48 h (1% O2) + reoxygenation 24 h, 5000 nM
[5] = oxygen condition: normoxia 72 h, 40 nM
[6] = oxygen condition: normoxia 72 h, 200 nM
[7] = oxygen condition: normoxia 72 h, 1000 nM
[8] = oxygen condition: normoxia 72 h, 5000 nM

Row | Structure (SMILES) | relative cell viability [1] | relative cell viability [2] | relative cell viability [3] | relative cell viability [4] | relative cell viability [5] | relative cell viability [6] | relative cell viability [7] | relative cell viability [8]
1 | N#C[C@@H]1CCCN1C(=O)CNC12CC3CC(CC(O)(C3)C1)C2 [Vildagliptin] | 63.4 | 104 | 114 | 117 | 103 | 95.7 | 99 | 119
2 | C=CCc1cc(OC)c(O)c(C(=O)NCCO)c1 [Alibendol] | 103 | 102 | 108 | 113 | 101 | 104 | 112 | 115
3 | COc1cc2nc(N3CCN(C(=O)C4COc5ccccc5O4)CC3)nc(N)c2cc1OC (stereo not drawn) [Doxazosin mesylate] | 104 | 107 | 108 | 106 | 105 | 102 | 103 | 114
4 | CC(C)NCC(O)COc1ccc(CCOCC2CC2)cc1 (stereo not drawn) [Betaxolol hydrochloride] | 107 | 104 | 106 | 79.8 | 105 | 106 | 86.5 | 69.3
5 | COC(=O)C1=C(C)NC(C)=C(C(=O)OC(C)C)C1c1cccc2nonc12 (stereo not drawn) [Isradipine] | 106 | 111 | 106 | 104 | 108 | 97.7 | 102 | 110
6 | C[C@]12C=CC(=O)N[C@@H]1CC[C@@H]1[C@@H]2CC[C@]2(C)[C@@H](C(=O)Nc3cc(C(F)(F)F)ccc3C(F)(F)F)CC[C@@H]12 [Dutasteride] | 104 | 106 | 109 | 108 | 105 | 106 | 113 | 99.6
7 | CC(C)(OCc1nn(Cc2ccccc2)c2ccccc12)C(=O)O [Bindarit] | 99.2 | 99.8 | 100 | 3.69 | 96.7 | 100 | 95.7 | 3.69
8 | O=C(O)C[C@H](O)C[C@H](O)/C=C/c1c(C2CC2)nc2ccccc2c1-c1ccc(F)cc1 [Pitavastatin calcium] | 109 | 109 | 85.5 | 7.03 | 117 | 109 | 88.9 | 4.53
9 | C[C@]12CC[C@H](O)CC1=CC[C@@H]1[C@@H]2CC[C@]2(C)C(c3cccnc3)=CC[C@@H]12 [Abiraterone] | 74.6 | 72.2 | 86.7 | 116 | 61.2 | 67.9 | 78.7 | 112
10 | Clc1ccccc1CN1CCc2sccc2C1 [Ticlopidine HCl] | 96.8 | 94.8 | 97 | 103 | 94.9 | 97.1 | 95.5 | 108
11 | O=C(O)[C@H](CC(=O)N1C[C@H]2CCCC[C@H]2C1)Cc1ccccc1 [Mitiglinide calcium] | 108 | 101 | 99.7 | 108 | 101 | 102 | 104 | 110
12 | O=S(=O)(O)c1cc(O)ccc1O [Ethamsylate] | 105 | 101 | 105 | 109 | 96.6 | 101 | 96.8 | 107
13 | Cc1ccc(NC(=O)c2ccc(CN3CCN(C)CC3)cc2)cc1Nc1nccc(-c2cccnc2)n1 [Imatinib] | 101 | 101 | 110 | 107 | 105 | 100 | 98.6 | 111
14 | OC(CNCC(O)C1CCc2cc(F)ccc2O1)C1CCc2cc(F)ccc2O1 (stereo not drawn) [Nebivolol] | 106 | 109 | 106 | 112 | 103 | 107 | 112 | 115
15 | CCc1c2c(nc3ccc(OC(=O)N4CCC(N5CCCCC5)CC4)cc13)-c1cc3c(c(=O)n1C2)COC(=O)[C@]3(O)CC [Irinotecan] | 99.9 | 90.1 | 51.8 | 28.7 | 95.2 | 83.4 | 64.9 | 22.8
16 | C=CCNC(N)=S [Allylthiourea] | 118 | 102 | 115 | 122 | 106 | 100 | 109 | 124
17 | CN1CC2c3ccccc3Oc3ccc(Cl)cc3C2C1 (stereo not drawn) [Asenapine] | 105 | 104 | 108 | 106 | 111 | 101 | 103 | 111
18 | N[C@@H](CSCCCO)C(=O)O [Fudosteine] | 105 | 105 | 109 | 111 | 106 | 109 | 104 | 115
19 | O=c1oc2cc(O)ccc2s1 [Tioxolone] | 106 | 104 | 108 | 110 | 107 | 109 | 113 | 106
20 | O=C1c2cccc3c2[C@H](CCC3)CN1[C@@H]1CN2CCC1CC2 [Palonosetron HCl] | 103 | 109 | 112 | 97 | 101 | 103 | 86.6 | 104
21 | CCN(CC)CCOC(=O)C1(C2CCCCC2)CCCCC1 [Dicyclomine HCl] | 94.1 | 95.7 | 97.1 | 100 | 92.4 | 101 | 97.2 | 105
